An excerpt weighted towards active compounds, which were near 1.5% of everything screened.
CRFBP-R2 block = antagonists of CRF-binding protein/CRF-R2 receptor complex; HEK293 CRF-R2/CRF-BP, CRF-induced calcium fluorescence; inhibition, % at 11.8 µM; 350,000 tested, 0.59% active; AID 588475;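 active = inhibition of the ligand-induced calcium signal above about 50% at the single tested concentration, limit read from the data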
CRFR2-BP ag = CRF-BP/CRF-R2 complex agonism. AID 588473. activation, % at 13.2 µM. HEK293 CRF-R2/CRF-BP, calcium dye fluorescence (FLIPR); percent of saturating CRF peptide response. 350,000 tested, 0.46% active;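 active = activation of at least 50%, plus an integration ratio under a set limit after plate pattern correction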;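 also: plate controls were neutral control wells without compound for no effect and CRF at EC100 for full effect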
IDE cell inh = cellular human IDE inhibition; HEK cells, FAbetaB cleavage, fluorescence polarization; 320,000 tested, 0.41% active; P14735; inhibition, % at 5.59 µM;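 active = percent inhibition above the average of all tested compounds plus 3 SD, set per screening campaign, cut at about 16% in these data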;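 also: IDE supplied by intact live HEK cells; FP after avidin binding of uncleaved biotin substrate so inhibition keeps polarization high; 0% = DMSO wells and 100% = 60 µM reference IDE inhibitor Ii1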
cardiac RTF act = increases calcium sensitivity of human cardiac regulated thin filaments; IANBD-labeled TnC RTF fluorescence at EC20 calcium; 0% EC20 calcium, 100% full calcium; activation, % at 7.2 µM; AID 493008; 340,000 tested, 0.24% active; P19429+P45379;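 active = activation above the mean over all tested compounds plus 3 SD, cut at about 30% in these data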;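 also: rise in fluorescence read as greater calcium sensitivity of cardiac thin filaments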
RTF Ca sens inh = cardiac RTF calcium desensitization | IANBD-labeled cardiac RTF, Ca2+ fluorescence | AID 493244 | inhibition, % at 7.15 µM | 340,000 tested, 0.12% active | P19429+P45379;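 active = inhibition above the mean inhibition of all tested compounds plus 3 SD, cut at about 17% in these data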;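 also: assay run at fixed EC70 calcium of 1.6 mM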
IDE cell activ = activators of human insulin-degrading enzyme in cells; P14735; 340,000 tested, 0.073% active; activation, % at 5.96 µM; AID 493087; HEK cells, FAbeta-B cleavage, fluorescence polarization; 0% vehicle, 100% cell-free pure enzyme wells;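 active = activation above the mean of all tested compounds plus 3 SD, set per screening campaign, cut at about 17% in these data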
IDE cell inh cf = confirmation of human insulin-degrading enzyme inhibitors in cells; shares compounds with IDE cell inh; HEK cells, FAbetaB cleavage, fluorescence polarization; inhibition, % at 5.59 µM; 1,200 tested, 51% active;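 active = mean inhibition across triplicate wells above the cutoff set by the earlier primary insulin-degrading enzyme screen, cut at about 16% in these data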;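 also: 0% = DMSO wells and 100% = 60 µM reference IDE inhibitor Ii1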
HEK cytotox = kills HEK cells in IDE inhibitor counter-screen; shares compounds with IDE cell inh; HEK293 cytotoxicity, ATP luminescence; inhibition, % at 5.59 µM; 1,200 tested, 28% active; AID 449730; in the data active = inhibition above about 22%;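 also: 0% = vehicle wells and 100% = reference cytotoxic drug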
Starred values were filed as active, the others as inactive; nt = not tested or not shown.

SMILES	CRFBP-R2 block	CRFR2-BP ag	IDE cell inh	cardiac RTF act	RTF Ca sens inh	IDE cell activ	IDE cell inh cf	HEK cytotox
S=C(NCc1ccco1)N1CCN(c2nc(-c3ccc(Cl)cc3)cs2)CC1	3	0	22*	1	-3	-14	5	20
CN(C)c1ccc(/C=C/C(=O)c2c(O)c3ccccc3oc2=O)cc1	-81	129*	25*	24	-17	-71	36*	5
Cc1cc(/C=C\c2ccc3cc(N(C)C)ccc3[n+]2C)c(C)n1-c1ccccc1	-19	10	26*	8	-21	-44	85*	117*
CC(C)c1ccc(NC(=O)CSc2nnc(CN3CCOCC3)n2C)cc1	3	-1	17*	2	-7	-27	13	15
Cc1cc([N+](=O)[O-])cc(C)c1OCC(=O)N/N=C/c1ccc(OC(=O)c2ccccc2)cc1	-12	0	20*	2	8	-25	6	8
Cc1cc(NC(=O)c2cccc(Br)c2)no1	-27	0	-3	1	-9	7	nt	nt
Cc1cc2nc(N3CCN(C(=O)c4ccco4)CC3)sc2cc1C	-1	0	22*	-5	-10	-12	5	26*
N=C1/C(=C\c2ccc(SCc3ccco3)o2)C(=O)N=C2SC=NN12	-39	42	25*	15	-31	-31	13	8
Cc1cccc(C(=O)Nc2cccc(-c3ccc4nncn4n3)c2)c1	15	-2	20*	-4	-12	-29	12	17
COc1cc(/C=C2\SC(=S)N(C(Cc3ccccc3)C(=O)O)C2=O)ccc1O (centres undefined)	-35	30	46*	4	-8	-58	109*	6
O=c1c(Cl)c(NCc2ccco2)cnn1C12CC3CC(CC(C3)C1)C2	-18	1	8	-4	-7	0	nt	nt
c1ccc2c(c1)[nH]c1c(N3CCOCC3)ncnc12	1	0	18*	0	-2	-12	8	20
CC(C)(C)OC(=O)N[C@@H](Cc1ccccc1)C(=O)NCC1CCC(C(=O)O)CC1 (some centres undefined)	5	-2	3	2	-5	-5	nt	nt
COC(=O)C[C@H]1C[C@H]2c3cc(NC(=O)Cc4ccncc4)ccc3O[C@H]2[C@@H](CO)O1	-21	0	nt	nt	nt	nt	nt	nt
COc1ccccc1C(CNc1nc(C(F)(F)F)nc2ccccc12)N(C)C (centres undefined)	-6	0	4	-4	-20	-2	nt	nt
COc1cccc(C(=O)Nc2nc(-c3ccc(S(=O)(=O)N4CCOCC4)cc3)cs2)c1	8	4	40*	-7	6	-20	16	58*
CSc1nnc(N2C(=O)C(O)=C(C(=O)c3ccco3)C2c2ccc(F)cc2)s1 (centres undefined)	19	13	15	2	-22	-1	nt	nt
N#Cc1ccsc1NC(=O)C1CCCN1S(=O)(=O)c1cccs1 (centres undefined)	-11	2	-1	2	10	2	nt	nt
COc1ccc(C(=O)Nn2c(SCC(=O)N3CCC(C)CC3)nc3ccccc3c2=O)cc1	-10	-1	-2	-1	-5	-2	nt	nt
c1ccc(-c2nnc(SCc3nc4ccccc4[nH]3)n2Cc2ccco2)cc1	-5	-2	9	-2	-5	-6	nt	nt
O=C(Nc1nc(-c2ccc(S(=O)(=O)N3CCOCC3)cc2)cs1)c1ccccc1	-8	0	22*	-4	-5	-7	3	72*
Cc1ccc(NC(=O)O/N=C/c2ccc(Br)cc2)cc1	-5	-2	4	7	-4	-2	nt	nt
O=C(COc1ccc(Cl)cc1)N(Cc1ccc(F)cc1)C1CCS(=O)(=O)C1 (centres undefined)	-20	1	-4	-9	-3	6	nt	nt
CCOc1cccc2sc(Nc3nc4ccc(NC(C)=O)cc4s3)nc12	-26	1	32*	2	-6	-28	15	89*
COc1ccc(Cl)cc1NC(=O)C1CCCN(c2cc(C)nc3ncnn23)C1 (centres undefined)	19	1	16*	-1	1	-27	13	9
SMILES	CRFBP-R2 block	CRFR2-BP ag	IDE cell inh	cardiac RTF act	RTF Ca sens inh	IDE cell activ	IDE cell inh cf	HEK cytotox
CC1(C)NC(=O)N(CCCC(=O)Nc2ccc(C(F)(F)F)cc2)C1=O	2	-1	-7	1	-16	0	nt	nt
CCCCCCn1c(=O)[nH]c2nc3cc(N)ccc3nc2c1=O	-308	275*	69*	nt	nt	nt	93*	14
CCOC(=O)C1CCCN(C2=NC(=O)/C(=C/c3ccc(N(C)C)cc3)S2)C1 (centres undefined)	-46	69*	52*	65*	-91	-34	43*	7
Cc1sc2nc(-c3ccccc3)[nH]c(=O)c2c1-c1ccccc1	nt	nt	7	nt	nt	nt	nt	nt
CC(C)S(=O)(=O)c1csc(NC(=O)Nc2cc(Cl)ccc2Cl)c1Cl	11	1	6	5	1	1	nt	nt
COC(=O)C(C)Oc1ccc(Cl)c(CN2OCC(C)(C)C2=O)c1 (centres undefined)	3	0	3	7	-10	2	nt	nt
CC[n+]1c(/C=C/c2ccc(N(C)C)cc2)ccc2ccccc21	-1	-2	8	-6	0	2	nt	nt
N#Cc1ccc(CSc2ccc(S(=O)(=O)N3CCCCCC3)cn2)cc1	15	2	nt	3	-10	0	nt	nt
COc1ccc(CNC(=O)CN(Cc2ccccc2)C(=O)c2csnn2)cc1	-10	1	5	-5	-9	0	nt	nt
COc1ccc(C(CC(=O)N2CCCC2)c2ccc(F)cc2)cc1 (centres undefined)	14	-1	17*	-7	-3	-6	10	10
O=C(c1ccccc1)N1CCN(c2ccc([N+](=O)[O-])c(NCc3cccnc3)c2)CC1	17	-2	-5	3	2	20*	nt	nt
COc1cc(/C=C2\SC(=S)N(NC(=O)c3ccc(O)cc3)C2=O)ccc1O	-53	53*	85*	12	-19	-85	150*	10
COC(=O)c1c(NC(=S)NNC(=O)c2ccc(Cl)s2)sc(C(=O)N(C)C)c1C	35	-6	-2	-2	-6	-4	nt	nt
CCCN1CCc2c(sc(NC(=S)NC(=O)c3ccccc3)c2C#N)C1	-178	148*	39*	31*	-60	-33	9	13
CN1C[C@@H]2[C@@H]3C(=O)N(Cc4ccccc4)C(=O)[C@@H]3[C@](Cc3ccccc3)(C1=O)N2C(=O)c1ccc(F)cc1	-2	1	nt	5	7	1	nt	nt
COc1ccc(C)cc1S(=O)(=O)NC1CC1	9	3	0	1	-3	1	nt	nt
CC(=O)c1ccc(NCC(=O)N2CCN(c3ccccc3)CC2)cc1	-17	0	21*	1	-7	-17	7	9
COc1ccc(/C=C2\SC(=S)N(C(C(=O)O)c3ccccc3)C2=O)c(OC)c1 (centres undefined)	30	4	5	7	-4	-5	nt	nt
